For nine compounds, Potency and viability (% of DMSO) results are on record in PubChem BioAssay (NCATS).

SMILES strings stand for the structures. Records with an inconclusive call do not appear. The source made the active and inactive calls. The call rests on the fitted dose curve; in most records, active means well fitted curve in the direction sought with a large enough effect; inconclusive means small, poorly fitted or top-dose-only effect, or another doubt; inactive means no such curve, though single readings can be large; an effect the other way counts as inactive or inconclusive.

Test [1] has as its target Glutathione peroxidase 1 (Homo sapiens) (UniProt P07203). As to the kind of experiment: Primary qHTS Assay for Inhibitors of Recombinant Selenoprotein Glutathione Peroxidase 1 (GPX1) (AID 1845191). Further: nearly all actives have a fitted effect of over 65% in size. The method, boiled down:
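10 nM GPX1 + cpd, 30 min RT; start w/ 1 mM GSH, 0.5 mM cumene hydroperoxide, 0.5 mM NADPH, 100 nM GR, 0.01% BSA; buffer 50 mM Tris-HCl pH 7.5, 2 mM EDTA, 150 mM NaCl; Fl 340/450, 0 & 15 min.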
In general terms: qHTS replaces the single test concentration by a dilution series.

Test [2] has as its target Phospholipid hydroperoxide glutathione peroxidase GPX4 (Homo sapiens) (UniProt P36969). The experiment in a line: Primary qHTS Assay for Inhibitors of Recombinant Selenoprotein Glutathione Peroxidase 4 (GPX4) (AID 1845192). Further: nearly all actives have a fitted effect of over 65% in size. The essentials:
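NADPH consumption, followed by fluorescence at 340/450 nm between 0 and 15 min, reports GPX4 activity via coupled glutathione reductase (100 nM). Enzyme 200 nM was pre-exposed to compound 30 min; 0.5 mM cumene hydroperoxide and 1 mM GSH served as substrates.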

Test [3] can be described thus: Quantitative High-Throughput drug screen in 47 multiple myeloma cell lines against the NCATS MIPE library collection: FR4_PLB cell viability assay (AID 1918924; further: nearly all actives have a fitted effect of over 35% in size; further: potency means the concentration at half of the fitted maximal effect). The method, boiled down: (§1)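 Luminescent ATP measurement with CellTiter-Glo gives viability, scaled between DMSO-only wells (100%) and media-only wells (0%). Cells, 500 per well, faced library compounds for 48 hours at 37C.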

Test [4] in a line: Quantitative High-Throughput drug screen in 47 multiple myeloma cell lines against the NCATS MIPE library collection: Delta47_JCRB cell viability assay (AID 1918925; further: nearly all actives have a fitted effect of over 45% in size; further: potency means the concentration at half of the fitted maximal effect). The method, boiled down:
(§2)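 Myeloma cells (500 per well) were exposed to MIPE 4.0 compounds by pin transfer and incubated 48 hours at 37C, 5% CO2. Viability was read as ATP by CellTiter-Glo luminescence, normalised to DMSO (100%) and media-only (0%) wells.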

Test [5] can be described thus: Quantitative High-Throughput drug screen in 47 multiple myeloma cell lines against the NCATS MIPE library collection: EJM_DSMZ cell viability assay (AID 1918926; further: nearly all actives have a fitted effect of over 30% in size; further: potency means the concentration at half of the fitted maximal effect). The essentials: as §2
A short description of test [6]: Quantitative High-Throughput drug screen in 47 multiple myeloma cell lines against the NCATS MIPE library collection: AMO1_DSMZ cell viability assay (AID 1918927; further: nearly all actives have a fitted effect of over 30% in size; further: potency means the concentration at half of the fitted maximal effect). The essentials: as §2
The nature of test [7]: Quantitative High-Throughput drug screen in 47 multiple myeloma cell lines against the NCATS MIPE library collection: ARP1_JJKsccF8 cell viability assay (AID 1918928; further: nearly all actives have a fitted effect of over 40% in size; further: potency means the concentration at half of the fitted maximal effect). The essentials:
(§3)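 Myeloma cells, 500 per well, were exposed to MIPE 4.0 drugs by pin transfer for 48 h at 37 °C, 5% CO2. Viability was read as ATP luminescence with CellTiter-Glo, normalised to DMSO-only (100%) and medium-only (0%) wells.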

The nature of test [8]: Quantitative High-Throughput drug screen in 47 multiple myeloma cell lines against the NCATS MIPE library collection: Karpas620_DSMZ cell viability assay (AID 1918959). Further: nearly all actives have a fitted effect of over 30% in size. Further: potency means the concentration at half of the fitted maximal effect. The essentials: as §1
A short description of test [9]: Quantitative High-Throughput drug screen in 47 multiple myeloma cell lines against the NCATS MIPE library collection: KMM1_JCRB cell viability assay (AID 1918960). Further: nearly all actives have a fitted effect of over 30% in size. Further: potency means the concentration at half of the fitted maximal effect. The method, boiled down:
as §3

The nature of test [10]: Quantitative High-Throughput drug screen in 47 multiple myeloma cell lines against the NCATS MIPE library collection: JIM3_ECACC cell viability assay (AID 1918963; further: nearly all actives have a fitted effect of over 35% in size; further: potency means the concentration at half of the fitted maximal effect). The essentials: as §1
The nature of test [11]: Quantitative High-Throughput drug screen in 47 multiple myeloma cell lines against the NCATS MIPE library collection: JIM1_ECACC cell viability assay (AID 1918964; further: potency means the concentration at half of the fitted maximal effect). The essentials: as §2
Test [12] in a line: Quantitative High-Throughput drug screen in 47 multiple myeloma cell lines against the NCATS MIPE library collection: INA6_PLB cell viability assay (AID 1918965; further: nearly all actives have a fitted effect of over 55% in size; further: potency means the concentration at half of the fitted maximal effect). The essentials:
(§4)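 Steps: seed 500 cells per well; pin-transfer MIPE 4.0 library; incubate 48 h at 37C, 5% CO2, humidified; add CellTiter-Glo, 5 min room temperature; read luminescence.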

Test [13] in a line: Quantitative High-Throughput drug screen in 47 multiple myeloma cell lines against the NCATS MIPE library collection: KHM11_PLB cell viability assay (AID 1918962). Further: nearly all actives have a fitted effect of over 35% in size. Further: potency means the concentration at half of the fitted maximal effect. The method, boiled down:
as §1

Test [14] in a line: Quantitative High-Throughput drug screen in 47 multiple myeloma cell lines against the NCATS MIPE library collection: Karpas417_ECACC cell viability assay (AID 1918961). Further: potency means the concentration at half of the fitted maximal effect. To be noted: Karpas417 myeloma viability, CellTiter-Glo ATP luminescence, 48 h; viability (% of DMSO): at 45.8 µM (top of the series). The essentials:
as §4

The nature of test [15]: Quantitative High-Throughput drug screen in 47 multiple myeloma cell lines against the NCATS MIPE library collection: ARD_JJKsccE7 cell viability assay (AID 1918929). The method, boiled down:
as §2

Chain of Glutathione peroxidase 1 (Homo sapiens) (P07203 whole entry, looked up): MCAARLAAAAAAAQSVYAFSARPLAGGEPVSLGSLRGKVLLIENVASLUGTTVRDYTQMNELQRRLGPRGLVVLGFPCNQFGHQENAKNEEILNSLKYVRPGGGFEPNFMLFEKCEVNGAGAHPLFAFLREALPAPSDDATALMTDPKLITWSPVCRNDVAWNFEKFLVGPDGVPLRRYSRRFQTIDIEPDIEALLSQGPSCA
Chain of Phospholipid hydroperoxide glutathione peroxidase GPX4 (Homo sapiens) (P36969 whole entry, looked up): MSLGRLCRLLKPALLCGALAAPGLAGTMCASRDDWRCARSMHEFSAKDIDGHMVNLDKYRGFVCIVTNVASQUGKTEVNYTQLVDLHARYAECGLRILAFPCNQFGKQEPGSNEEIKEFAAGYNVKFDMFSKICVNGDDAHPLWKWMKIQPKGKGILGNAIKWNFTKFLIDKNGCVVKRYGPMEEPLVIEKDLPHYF

As to `COc1cc([C@@H]2c3cc4c(cc3[C@@H](O)C3COC(=O)C32)OCO4)cc(OC)c1O` (some centres undefined), the Potency entry in test [1] and in test [2] was “inactive” throughout. Besides, the Potency is 6.6 nM (active) in test [3]; 26.4 nM (active) in [4]; 46.9 nM (active) in test [5]; 1 nM (active) in test [6]; 20.9 nM (active) in test [7]; 18.7 nM (active) in [8]. Besides, the Potency in [9] was 18.7 nM (active); in [10], 33.2 nM (active); in test [11], 4.2 nM (active); in [12], 41.8 nM (active).

In the case of `CCOC(=O)c1cncn1[C@H](C)c1ccccc1`, the Potency entry in test [3], in test [4], in test [5], in test [6], in test [9] and in test [13] was “inactive” each time. The Potency result in test [10], in test [11] and in [12] was “inactive” each time.

Consider `O=c1cccc2n1CC1CNC[C@H]2C1`, for which the Potency result in [1], in [3], in [5], in test [13] and in [10] was “inactive” in each case. Besides, the Potency in test [6] is 13200 nM (active); in [8], 13200 nM (active); in test [9], 11800 nM (active); in test [12], 14800 nM (active).

`COc1cc2cc(c1Cl)N(C)C(=O)C[C@H](OC(=O)C(C)C)[C@]1(C)O[C@H]1[C@H](C)[C@@H]1C[C@@](O)(NC(=O)O1)[C@H](OC)C=CC=C(C)C2`: the Potency result in [3], in test [4], in test [5], in test [6], in [7] and in test [9] was “inactive” in each case. The Potency entry in test [13], in [10], in test [11] and in test [12] was “inactive” each time.

Take `CC(=O)[O][Hg][c]1ccccc1`: the Potency entry in test [2] is “inactive”.

For `CC1=C(O)C(=O)C=C2C1=CC=C1[C@@]2(C)CC[C@@]2(C)[C@@H]3C[C@](C)(C(=O)O)CC[C@]3(C)CC[C@]12C`, the Potency result in test [1] is “inactive”. Moreover, the Potency in [3] was 743 nM (active); in [4], 833 nM (active); in test [5], 743 nM (active); in [6], 526 nM (active); in test [7], 743 nM (active); in test [8] it was 1050 nM (active). For the same compound, the Potency in [9] was 833 nM (active); in test [14] it was 743 nM (active); in test [13], 743 nM (active); in test [10], 662 nM (active); in test [11], 743 nM (active); in [12], 743 nM (active).

Turning to `COc1cccc2c1[C@]13CCN(CC4CC4)[C@H](C2)[C@]1(OC)CCC(=O)C3`, the Potency result in test [3], in test [4], in test [5], in [6], in test [7] and in test [8] was “inactive” throughout. The Potency result in [9], in test [13], in [10] and in test [12] was “inactive” throughout. In addition, the viability (% of DMSO) in test [14] is 89.4% (active).

In the case of `c1ccc2c(CN3CCNCC3)cccc2c1`, the Potency result in test [1], in [3], in test [4], in test [5], in test [6] and in test [7] was “inactive” each time. Moreover, the Potency entry in test [15], in test [8], in [9], in test [13], in test [10] and in test [11] was “inactive” throughout. Moreover, the Potency entry in test [12] was “inactive”.

In the case of `COCC1(CO)C(=O)C2CCN1CC2` (centres undefined), in [1], the Potency entry is “inactive”. Further, the Potency was 16600 nM (active) in test [3]; 20900 nM (active) in test [5]; 1480 nM (active) in test [7]; 23500 nM (active) in test [8]; 20900 nM (active) in [9]; 3720 nM (active) in [14]. In addition, the Potency in [13] was 7430 nM (active); in [10], 18700 nM (active); in test [11], 6620 nM (active); in test [12], 2960 nM (active).
